{
  "source": "PubChem BioAssay (Tox21)",
  "note": "Results filed as inconclusive are left out. Calls of active or inactive are those of the source. Calls follow the shape of the dose curve; as a rule, active = well fitted inhibition curve with a large enough effect in the repeat runs; inconclusive = weak or mixed curves; inactive = no such curve, though single readings can be large or run the other way. % is scaled to controls: 0 for no effect and ±100 for the full control effect; potency is read from the fitted curve at half-maximal effect.",
  "data": [
    {"target": "Estrogen receptor (Homo sapiens) (UniProt P03372)", "sequence (P03372 whole entry, looked up)": "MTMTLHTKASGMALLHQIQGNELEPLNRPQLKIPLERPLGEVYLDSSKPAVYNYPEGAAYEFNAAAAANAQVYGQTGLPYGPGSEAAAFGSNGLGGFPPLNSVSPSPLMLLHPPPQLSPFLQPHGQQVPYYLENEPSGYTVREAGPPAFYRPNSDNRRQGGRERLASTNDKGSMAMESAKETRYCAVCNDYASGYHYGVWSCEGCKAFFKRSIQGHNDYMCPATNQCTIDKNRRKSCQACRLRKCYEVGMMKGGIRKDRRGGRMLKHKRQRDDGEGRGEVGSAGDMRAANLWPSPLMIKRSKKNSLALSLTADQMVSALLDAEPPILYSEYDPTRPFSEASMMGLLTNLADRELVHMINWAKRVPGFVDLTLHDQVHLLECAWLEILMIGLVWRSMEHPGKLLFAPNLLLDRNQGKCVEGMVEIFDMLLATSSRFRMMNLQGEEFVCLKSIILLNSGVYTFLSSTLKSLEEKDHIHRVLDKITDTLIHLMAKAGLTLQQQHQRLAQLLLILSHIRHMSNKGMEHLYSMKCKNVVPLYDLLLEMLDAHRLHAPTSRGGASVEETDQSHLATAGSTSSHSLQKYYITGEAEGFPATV", "assay": "qHTS assay to identify small molecule antagonists of the estrogen receptor alpha (ER-alpha) signaling pathway using the BG1 cell line in the presence of 0.1 nM 17-beta-estradiol (AID 1259244); also: nearly all actives have a fitted effect of over 50% in size", "details": "VM7Luc4E2 (BG1) ERE-luciferase, antagonist mode, 0.1 nM E2, 22 h; series mostly up to 92.4 µM; activity change, negative = inhibition: at the top concentration", "excerpt": "National Center for Advancing Translational Sciences [NCATS]\nNIH Chemical Genomics Center [NCGC]\nU.S. Environmental Protection Agency [EPA]\nNational Institutes of Environmental Health Sciences [NIEHS]\nNational Toxicology Program [NTP]\nU.S. Food and Drug Administration [FDA]\nEstrogen receptor (ER), a member of the nuclear hormone receptor plays an important role in development, metabolic homeostasis and reproduction. Two subtypes of ER, ER-alpha and ER-beta, have similar expression patterns with some uniqueness in both types. Endocrine disrupting chemicals (EDCs) and their interactions with steroid hormone receptors like ER causes disruption of normal endocrine function. Therefore, it is important to understand the effect of environmental chemicals in ER signaling pathway. For identifying ER antagonists, VM7Luc4E2 cell line was used to screen against Tox21 compound libraries.\nVM7Luc4E2 cell line (provided by Denison MS, University of California) endogenously express full-length ER-alpha and is stably transfected with a plasmid containing four estrogen responsive elements (ERE) upstream of a luciferase reporter gene. The current screening for identification of ER-alpha inhibitors against Tox21 compound libraries used lower concentration (0.1 nM) of 17beta-Estradiol as a stimulator.\nTox21 Assay Protocol Summary:\nVM7Luc4E2 cells were cultured in phenol red free assay medium containing 10% charcoal stripped FBS for 5 days prior to the assay. The cells were dispensed at 4,000 cells/well in 4 uL of assay medium into white wall/solid-bottom 1536-well plates (Corning Life Sciences, Corning, NY) using a Multidrop Combi (ThermoFisher Scientific, Waltham, MA) dispenser. After the assay plates were incubated at 37C and 5% CO2 for 24 hr, 23 nL of compounds dissolved in DMSO, positive controls or DMSO only was transferred to the assay plates by a Pintool station (Kalypsys, San Diego, CA). The transfer of compounds was followed by the addition of 1 uL of 0.1 nM (final concentration) agonist (17beta-Estradiol)/assay medium using a Flying Reagent Dispenser (FRD, Aurora Discovery, San Diego, CA). The plates were incubated at 37C and 5% CO2 for 22 hr. For luciferase reporter gene assay, 4 uL of ONE-Glo reagent (Promega Corporation, Madison, WI) was added to each well using the FRD and after 30 min incubation at room temperature luminescence intensity was measured using ViewLux plate reader (PerkinElmer, Shelton, CT).", "values": [
      {"smiles": "Cc1cccc2c1ccc1ccccc12", "activity change, negative = inhibition": "30.7% (inactive)"},
      {"smiles": "CCNc1nc(NC(C)(C)C)nc(OC)n1", "activity change, negative = inhibition": "-1.95% (inactive)"},
      {"smiles": "C=CCc1cc(S(=O)(=O)c2ccc(O)c(CC=C)c2)ccc1O", "Potency": "61.1 µM (active)"},
      {"smiles": "CCOC(=O)[C@H](C)O", "activity change, negative = inhibition": "2.27% (inactive)"},
      {"smiles": "CCCCCCCCOC(=O)c1cc(O)c(O)c(O)c1", "Potency": "24.3 µM (active)"},
      {"smiles": "C[C@H]1O[C@@H](O[C@H]2CC[C@@]3(C)[C@H](CC[C@@H]4[C@@H]3C[C@@H](O)[C@]3(C)[C@@H](C5=CC(=O)OC5)CC[C@]43O)C2)C[C@H](O)[C@@H]1O[C@H]1C[C@H](O)[C@H](O[C@H]2C[C@H](O)[C@H](O[C@@H]3O[C@H](CO)[C@@H](O)[C@H](O)[C@H]3O)[C@@H](C)O2)[C@@H](C)O1", "activity change, negative = inhibition": "-76.3% [at 42.5 µM] (inactive)"},
      {"smiles": "CC(Cc1ccc(O)c(O)c1)C(C)Cc1ccc(O)c(O)c1", "note": "(stereo not given)", "activity change, negative = inhibition": "0.5% (inactive)"},
      {"smiles": "Nc1ccc(Oc2cccc(Oc3ccc(N)cc3)c2)cc1", "Potency": "8.63 µM (active)"},
      {"smiles": "O=C1OC(O)C(C(Cl)Cl)=C1Cl", "note": "(stereo not given)", "activity change, negative = inhibition": "-14% (inactive)"},
      {"smiles": "Cc1ccc2n[nH]nc2c1", "activity change, negative = inhibition": "-1.93% (inactive)"},
      {"smiles": "c1ccc2occc2c1", "Potency": "68.6 µM (active)"},
      {"smiles": "C=COCCCC", "activity change, negative = inhibition": "-1.29% (inactive)"},
      {"smiles": "N#Cc1ccc(C/C(=N/NC(=O)Nc2ccc(OC(F)(F)F)cc2)c2cccc(C(F)(F)F)c2)cc1", "activity change, negative = inhibition": "-7.21% (inactive)"},
      {"smiles": "CCCCCCCCCC[N+](C)(CCCCCCCCCC)CCC[Si](OC)(OC)OC", "activity change, negative = inhibition": "32.3% (inactive)"},
      {"smiles": "Cc1ccc2nc(-c3ccc(N)cc3)sc2c1S(=O)(=O)O", "activity change, negative = inhibition": "-1.55% [at 42.5 µM] (inactive)"},
      {"smiles": "CCCC(=O)c1cc(O)c(O)cc1O", "activity change, negative = inhibition": "2.45% (inactive)"},
      {"smiles": "O=c1cc[nH]cc1", "activity change, negative = inhibition": "2.51% (inactive)"},
      {"smiles": "O=C(Nc1ccccc1)c1cc(Cl)ccc1O", "Potency": "12.2 µM (active)"},
      {"smiles": "CC1=CC[C@@H](C(C)(C)O)CC1", "activity change, negative = inhibition": "0% (inactive)"},
      {"smiles": "Cc1ccc(N=Nc2c(O)ccc3ccccc23)c(C)c1", "activity change, negative = inhibition": "11.4% [at 42.5 µM] (inactive)"},
      {"smiles": "Cn1ccnc1", "activity change, negative = inhibition": "-4.32% (inactive)"},
      {"smiles": "NC(=O)C1CO1", "note": "(stereo not given)", "activity change, negative = inhibition": "2.3% (inactive)"},
      {"smiles": "Cc1ccc(C=O)cc1", "activity change, negative = inhibition": "9.76% [at 42.5 µM] (inactive)"},
      {"smiles": "[Cl][Sc]([Cl])[Cl]", "activity change, negative = inhibition": "6.21% (inactive)"},
      {"smiles": "Cn1c(=O)[nH]c2ncn(C)c2c1=O", "activity change, negative = inhibition": "10.4% (inactive)"},
      {"smiles": "CC(C)C(=O)C(C)C", "activity change, negative = inhibition": "-0.223% (inactive)"},
      {"smiles": "O=C1OC(=O)c2cc(-c3ccc4c(c3)C(=O)OC4=O)ccc21", "activity change, negative = inhibition": "8.9% (inactive)"},
      {"smiles": "[Cl][Dy]([Cl])[Cl]", "activity change, negative = inhibition": "2.23% (inactive)"},
      {"smiles": "CCCCCCCCCCCCN1CCCC1=O", "activity change, negative = inhibition": "28.1% (inactive)"},
      {"smiles": "O=S(=O)(c1ccc(OCc2ccccc2)cc1)c1ccccc1O", "Potency": "27.3 µM (active)"},
      {"smiles": "Cc1cc(C)c(O)c(C(C)(C)C)c1", "activity change, negative = inhibition": "-8.96% (inactive)"},
      {"smiles": "Cc1c[nH]c(=O)[nH]c1=O", "activity change, negative = inhibition": "-4.94% (inactive)"},
      {"smiles": "O=C1CCC(=O)N1", "activity change, negative = inhibition": "0.268% (inactive)"},
      {"smiles": "CCN(CC)c1ccc(C=O)cc1", "activity change, negative = inhibition": "-1.35% (inactive)"},
      {"smiles": "O=C(CCN1CCC(c2ccccc2)C1)c1ccc2c(c1)OCCO2", "note": "(stereo not given)", "activity change, negative = inhibition": "-16.7% [at 42.5 µM] (inactive)"},
      {"smiles": "O=[N+]([O-])c1ccc(CO)cc1", "activity change, negative = inhibition": "1.06% (inactive)"},
      {"smiles": "C=CC(=O)OCCOC1C2CCC1C1CC=CC12", "note": "(stereo not given)", "activity change, negative = inhibition": "2.43% [at 19 µM] (inactive)"},
      {"smiles": "Cc1ccc(S(=O)(=O)C(I)I)cc1", "Potency": "13.7 µM (active)"},
      {"smiles": "CCc1c(C)cc(N)c(CC)c1N", "activity change, negative = inhibition": "-14.7% (inactive)"},
      {"smiles": "Cc1cc(Br)ccc1NC(=O)CCl", "activity change, negative = inhibition": "-110% (inactive)"}
    ]}
  ]
}
